Holding throughout (experiment): PBM binding z-score (relative to random genomic background probes); higher = stronger binding; sequences stand for … in GC…GCGATTGACAGCGTAGAATGAAGG
Test [1] deals with PPARg:RXRa DBDmut IVT, anti-RXR (DBD mutation: RXRa K156A/R161A, NR concentration 270 nM, RXRa partner concentration 90 nM). The gist of the method:
(§1)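 Regression normalization was applied to scanned fluorescence from custom Agilent 4×180K protein-binding microarrays. Before scanning, arrays were incubated 1 h with ligand-free nuclear receptor dimers, and binding was detected with antibodies against each partner (one per run). Binding z-scores use the random background probes as reference.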

In test [2] the test system is PPARg:RXRa IVT, anti-PPARg (NR concentration 270 nM, RXRa partner concentration 90 nM). An outline of the steps:
as §1

Test [3] relates to PPARg DBDmut:RXRa IVT, anti-PPARg (DBD mutation: PPARg1 K132A/R137A, NR concentration 270 nM, RXRa partner concentration 90 nM). An outline of the steps: as §1
Test [4] concerns PPARg DBDmut IVT, anti-PPARg (DBD mutation: PPARg1 K132A/R137A, NR concentration 270 nM). An outline of the steps: as §1
The subject of test [5] is PPARg homodimer (NR concentration 180 nM). The gist of the method:
as §1

The subject of test [6] is PXR:RXRa (NR concentration 270 nM, RXRa partner concentration 90 nM). The gist of the method:
as §1

Test [7] relates to PXR homodimer (NR concentration 270 nM). The gist of the method: as §1
Test [8] relates to RARa:RXR (NR concentration 270 nM, RXRa partner concentration 90 nM). The gist of the method:
as §1

Test [9] relates to RARa homodimer (NR concentration 270 nM). The gist of the method:
as §1

In test [10] the test system is RARb:RXRa (NR concentration 270 nM, RXRa partner concentration 90 nM). The gist of the method: as §1
The subject of test [11] is RARb homodimer (NR concentration 270 nM). An outline of the steps:
as §1

Test [12] has as its system RARg:RXRa (NR concentration 270 nM, RXRa partner concentration 90 nM). An outline of the steps:
as §1

In test [13] the test system is RARg homodimer (NR concentration 270 nM). The gist of the method: as §1
For test [14], the system named is RXRa DBDmut IVT, anti-RXR (DBD mutation: RXRa K156A/R161A, NR concentration 90 nM). An outline of the steps:
as §1

In test [15] the test system is RXRa homodimer (NR concentration 180 nM). An outline of the steps: as §1
The subject of test [16] is THRa:RXRa (NR concentration 90 nM, RXRa partner concentration 90 nM). An outline of the steps:
as §1

The subject of test [17] is THRa homodimer (NR concentration 90 nM). The gist of the method:
as §1

Test [18] has as its system VDR homodimer (NR concentration 270 nM). The gist of the method: as §1

On to AGAACGAGGGCAATGAGTTGATAGTACGGGTGGC, for which the PBM binding z-score in [1] was 3.34; in [2], 2.4; in [3] it was -0.466; in [4], 0.0133; in [5] it was 0.221; in test [6], 2. In addition, the PBM binding z-score is 6.24 in [7]; 0.19 in test [8]; -0.58 in [9]; 2.11 in test [10]; 1.2 in test [11]; 1.3 in test [12]. Further, the PBM binding z-score is 1.61 in test [13]; 2.24 in [14]; 0.933 in test [15]; 0.88 in [16]; -0.483 in test [17]; 3.56 in test [18].
For CCTACTGGGCCATTCAGAGGTCATTAATCATATG, the PBM binding z-score in test [1] is 4.22; in test [2], 4.37; in [3] it was 0.0729; in [4], 0.0343; in test [5], 2.11; in test [6] it was 4.17. Besides, the PBM binding z-score in test [7] was found to be 2.46; in test [8] it was 3.83; in [9] it was 0.0599; in test [10], 2.88; in test [11] it was 3.81; in test [12], 4.21. Besides, the PBM binding z-score in [13] was 2.91; in test [14] it was 0.793; in [15] it was 3.48; in test [16], 3.13; in test [17] it was 1.35; in test [18], 3.11.
In the case of TAGCCTAGGTCATGCGGGCCAGTCTAGTGTCGGC, the PBM binding z-score was determined as 1.3 in test [1]; 2.93 in test [2]; 0.182 in test [3]; 0.146 in [4]; 0.871 in [5]; 1.4 in test [6]. Further, the PBM binding z-score in [7] is -0.585; in test [8], 2.48; in test [9], -0.19; in [10], 3.86; in test [11] it was 2.8; in [12], 3.86. Further, the PBM binding z-score is 4.19 in test [13]; 0.255 in test [14]; 2.42 in test [15]; 2.75 in [16]; 0.583 in [17]; 0.569 in test [18].
As for TCTAGCAGGCTAGAGGGTCACTCAAGAGGTACGG, the PBM binding z-score is 0.497 in test [1]; 0.41 in test [2]; -0.174 in [3]; -0.574 in test [4]; 0.731 in test [5]; 1.48 in test [6]. Besides, the PBM binding z-score in [7] is -0.354; in [8], 2.02; in test [9], -0.017; in test [10], 1.93; in test [11], 2.47; in test [12] it was 2.08. The PBM binding z-score in test [13] is 1.81; in [14], 0.0423; in test [15], 2.42; in test [16] it was 1.59; in [17] it was -0.445; in [18] it was 0.31.
ATCGAAAGATCGAGGTGAGTATAGAGAAAGGGAA: the PBM binding z-score is -0.0862 in [1]; 1.27 in test [2]; 0.466 in [3]; 0.643 in test [4]; -0.144 in test [5]; -0.176 in [6]. For the same sequence, the PBM binding z-score in [7] was -0.105; in [8] it was 0.139; in test [9], -0.0593; in test [10], 0.194; in test [11] it was -0.0948; in test [12], 0.227. Moreover, the PBM binding z-score in test [13] was 0.358; in test [14] it was -0.896; in [15], 0.294; in test [16] it was 0.955; in test [17] it was 0.245; in [18] it was -0.151.
As to ACTACTAGTTGAGACGAGGGCAACCGATAGGTTG, the PBM binding z-score was determined as 0.0475 in [1]; 0.419 in test [2]; 0.298 in test [3]; 0.0425 in [4]; 0.265 in test [5]; 1.22 in test [6]. Besides, the PBM binding z-score in test [7] worked out at 0.4; in [8], 0.775; in test [9] it was 0.103; in test [10], 0.93; in [11] it was 1.18; in test [12] it was 0.816. In addition, the PBM binding z-score came to 0.767 in test [13]; 0.00344 in test [14]; 0.506 in test [15]; 2.46 in test [16]; 0.219 in test [17]; 0.599 in test [18].
For ACTCGGAGGACTAAGGTCAGAGCTACGCCAGTGA, the PBM binding z-score in test [1] is -0.123; in [2] it was 0.778; in [3], -0.0206; in test [4], -0.832; in test [5] it was 1.27; in [6], 1.8. Also, the PBM binding z-score in test [7] is 0.241; in test [8] it was 2.92; in test [9] it was -0.326; in [10] it was 2.88; in test [11] it was 3.15; in test [12] it was 2.89. Further, the PBM binding z-score came out at 2.54 in test [13]; 0.168 in test [14]; 2.34 in test [15]; 3.35 in test [16]; 2.6 in [17]; 0.805 in test [18].
Regarding TCGTGTAGATCAAAGGTTAAGAAAGCCGAAGCCT, the PBM binding z-score in test [1] is 0.876; in test [2], 2.22; in test [3], -0.315; in test [4], -0.277; in test [5] it was 1.21; in test [6] it was 1.9. In addition, the PBM binding z-score in test [7] is -0.215; in test [8], 2.68; in test [9], 0.495; in [10] it was 1.86; in test [11], 1.47; in [12], 1.76. For the same sequence, the PBM binding z-score stood at 0.92 in [13]; 0.608 in test [14]; 3.14 in [15]; 1.33 in test [16]; 0.108 in [17]; 0.111 in [18].

(Values after the supplement of paper PMC6555819.)
